Measurements reported in PubChem BioAssay (Tox21).
“And” between values parts separate entries of the source, which are not always exact repeats. Equal entries are not always repeated. Results filed as inconclusive are left out. A call without a number means that no potency is given here. Where a structure was tested more than once in an assay, its records may differ in their call. The source made the active and inactive calls. Unless noted, calls follow the shape of the dose curve; as a rule, active = well fitted curve in the direction sought with a large enough effect in the repeat runs; inconclusive = weak or mixed curves; inactive = no such curve, though single readings can be large; an effect the other way counts as inactive or inconclusive.

Tests used:
[1] = target: Cytochrome P450 3A4 (Homo sapiens) (UniProt P08684); test: Cytochrome P450 Family 3 Subfamily A Member 4 (CYP3A4) small molecule antagonists: luciferase reporter qHTS assay (AID 1671201); conditions: P450-Glo CYP3A4 enzyme, luciferin luminescence, 1 h; series mostly up to 115 µM; also: nearly all actives have a fitted effect of over 50% in size; also: potency is read from the fitted curve at half-maximal effect
Chain of Cytochrome P450 3A4 (Homo sapiens) (P08684 whole entry, looked up): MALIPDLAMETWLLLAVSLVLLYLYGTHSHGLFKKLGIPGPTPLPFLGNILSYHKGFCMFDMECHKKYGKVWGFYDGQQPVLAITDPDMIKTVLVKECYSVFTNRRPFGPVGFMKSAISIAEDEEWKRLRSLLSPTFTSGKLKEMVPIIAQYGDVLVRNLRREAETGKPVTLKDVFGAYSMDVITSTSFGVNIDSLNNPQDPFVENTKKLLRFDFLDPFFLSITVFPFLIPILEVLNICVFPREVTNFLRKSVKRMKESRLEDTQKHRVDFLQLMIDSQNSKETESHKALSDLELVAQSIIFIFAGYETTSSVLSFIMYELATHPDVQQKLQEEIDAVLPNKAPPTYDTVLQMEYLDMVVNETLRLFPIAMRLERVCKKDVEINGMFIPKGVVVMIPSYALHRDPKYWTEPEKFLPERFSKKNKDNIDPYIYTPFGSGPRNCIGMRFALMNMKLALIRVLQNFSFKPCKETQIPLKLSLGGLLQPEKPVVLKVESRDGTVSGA
Method in brief: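 CYP3A4 activity was followed with a P450-Glo proluciferin substrate. Test compounds in DMSO were preincubated 10 min; NADPH regeneration then ran 1 h, and light output was read 20 min after detection reagent.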

[2] = Caspase-3/7 induction in HepG2 cells by small molecules, qHTS cell viability counter screen (AID 1346981); conditions: CellTiter-Fluor fluorescence, 17 h; series mostly up to 92.4 µM; also: nearly all actives have a fitted effect of over 30% in size; also: potency is read from the fitted curve at half-maximal effect
Method in brief: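 Wild-type HepG2 cells, 2,000/well, settled 5 hr at 37 C, 5% CO2 before compound addition. Viability read by CellTiter-Fluor fluorescence, reagent added after 16 hr compound exposure, then 1 hr at 37C, in the same wells as the caspase read.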

[3] = target: Nuclear receptor subfamily 1 group I member 2 (Homo sapiens) (UniProt O75469); test: Human pregnane X receptor (PXR) small molecule agonists, qHTS assay (AID 1346982); conditions: PXR-Luc HepG2, CYP3A4 luciferase reporter, 24 h; series mostly up to 92.4 µM; also: nearly all actives have a fitted effect of over 35% in size; also: potency is read from the fitted curve at half-maximal effect
Chain of Nuclear receptor subfamily 1 group I member 2 (Homo sapiens) (O75469 whole entry, looked up): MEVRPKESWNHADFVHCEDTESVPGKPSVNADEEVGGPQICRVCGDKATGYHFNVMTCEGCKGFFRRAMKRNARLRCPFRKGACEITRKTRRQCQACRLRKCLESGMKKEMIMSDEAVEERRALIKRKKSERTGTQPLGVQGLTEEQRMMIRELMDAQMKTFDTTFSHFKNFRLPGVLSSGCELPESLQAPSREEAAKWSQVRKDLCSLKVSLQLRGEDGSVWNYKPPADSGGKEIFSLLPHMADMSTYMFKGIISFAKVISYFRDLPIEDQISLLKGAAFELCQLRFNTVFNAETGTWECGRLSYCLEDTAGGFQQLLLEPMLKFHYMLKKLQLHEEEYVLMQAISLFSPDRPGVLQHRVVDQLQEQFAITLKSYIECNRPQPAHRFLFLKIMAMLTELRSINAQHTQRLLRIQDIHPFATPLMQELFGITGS
Method in brief: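 PXR-Luc HepG2 reporter cells (CYP3A4-driven luciferase) in 5% charcoal-stripped FBS medium, plated 5 h before compound addition, then treated 24 h at 37C. Luciferase read by ONE-Glo luminescence after 30 min at room temperature.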

[4] = target: Cytochrome P450 2D6 (Homo sapiens) (UniProt P10635); test: Cytochrome P450 Family 2 Subfamily D Member 6 (CYP2D6) small molecule antagonists: luciferase reporter qHTS assay (AID 1671196); conditions: P450-Glo CYP2D6 enzyme assay, luciferin luminescence, 1 h; series mostly up to 115 µM; also: nearly all actives have a fitted effect of over 50% in size; also: potency is read from the fitted curve at half-maximal effect
Chain of Cytochrome P450 2D6 (Homo sapiens) (P10635 whole entry, looked up): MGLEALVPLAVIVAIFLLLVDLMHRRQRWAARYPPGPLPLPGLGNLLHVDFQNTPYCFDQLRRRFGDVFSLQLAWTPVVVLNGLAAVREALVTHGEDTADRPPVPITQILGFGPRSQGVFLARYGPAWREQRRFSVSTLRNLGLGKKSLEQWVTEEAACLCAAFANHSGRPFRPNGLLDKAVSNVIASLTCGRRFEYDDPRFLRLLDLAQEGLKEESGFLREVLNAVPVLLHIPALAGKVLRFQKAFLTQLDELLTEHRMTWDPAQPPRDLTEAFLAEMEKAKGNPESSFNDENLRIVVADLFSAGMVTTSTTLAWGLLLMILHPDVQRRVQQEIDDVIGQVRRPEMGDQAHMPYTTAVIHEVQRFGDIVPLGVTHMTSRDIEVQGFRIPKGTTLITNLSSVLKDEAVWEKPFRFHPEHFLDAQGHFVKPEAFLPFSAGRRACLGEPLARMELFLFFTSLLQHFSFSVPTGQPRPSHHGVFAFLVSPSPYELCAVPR
Method in brief: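 Cell-free P450-Glo system: CYP2D6 with proluciferin substrate was pre-incubated with compound for 10 min, then reacted with NADPH regeneration for 1 h at room temperature. Luciferin product was detected after 20 min, and data were reported as relative luminescence units.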

[5] = target: Cytochrome P450 2C19 (Homo sapiens) (UniProt P33261); test: Cytochrome P450 Family 2 Subfamily C Member 19 (CYP2C19) small molecule antagonists: luciferase reporter qHTS assay (AID 1671197); conditions: P450-Glo CYP2C19 enzyme, luciferin luminescence, 1 h; series mostly up to 115 µM; also: nearly all actives have a fitted effect of over 65% in size; also: potency is read from the fitted curve at half-maximal effect
Chain of Cytochrome P450 2C19 (Homo sapiens) (P33261 whole entry, looked up): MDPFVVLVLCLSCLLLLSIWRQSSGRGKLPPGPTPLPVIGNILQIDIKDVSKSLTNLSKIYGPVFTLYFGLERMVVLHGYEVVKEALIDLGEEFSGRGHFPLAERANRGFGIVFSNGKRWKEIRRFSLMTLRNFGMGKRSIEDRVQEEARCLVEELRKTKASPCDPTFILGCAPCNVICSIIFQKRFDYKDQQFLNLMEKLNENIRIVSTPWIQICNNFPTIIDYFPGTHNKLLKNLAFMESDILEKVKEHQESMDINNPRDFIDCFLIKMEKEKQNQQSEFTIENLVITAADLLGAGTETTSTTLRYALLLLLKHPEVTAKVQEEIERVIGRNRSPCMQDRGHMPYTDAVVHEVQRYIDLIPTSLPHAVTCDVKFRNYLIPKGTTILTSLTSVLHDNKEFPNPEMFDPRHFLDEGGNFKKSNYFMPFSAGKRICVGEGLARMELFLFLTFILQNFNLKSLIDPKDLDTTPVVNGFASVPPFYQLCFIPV
Method in brief: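 P450-Glo CYP2C19 system: enzyme-substrate mix with compound 10 min at room temperature, then NADPH regeneration solution, 1 h at 37C. Proluciferin-to-luciferin conversion detected by luminescence after 20 min with detection reagent; ketoconazole as positive control.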

[6] = target: Cytochrome P450 2C9 (Homo sapiens) (UniProt P11712); test: Cytochrome P450 Family 2 Subfamily C Member 9 (CYP2C9) small molecule antagonists: luciferase reporter qHTS assay (AID 1671198); conditions: P450-Glo CYP2C9 enzyme assay, luciferin luminescence; series mostly up to 115 µM; also: nearly all actives have a fitted effect of over 50% in size; also: potency is read from the fitted curve at half-maximal effect
Chain of Cytochrome P450 2C9 (Homo sapiens) (P11712 whole entry, looked up): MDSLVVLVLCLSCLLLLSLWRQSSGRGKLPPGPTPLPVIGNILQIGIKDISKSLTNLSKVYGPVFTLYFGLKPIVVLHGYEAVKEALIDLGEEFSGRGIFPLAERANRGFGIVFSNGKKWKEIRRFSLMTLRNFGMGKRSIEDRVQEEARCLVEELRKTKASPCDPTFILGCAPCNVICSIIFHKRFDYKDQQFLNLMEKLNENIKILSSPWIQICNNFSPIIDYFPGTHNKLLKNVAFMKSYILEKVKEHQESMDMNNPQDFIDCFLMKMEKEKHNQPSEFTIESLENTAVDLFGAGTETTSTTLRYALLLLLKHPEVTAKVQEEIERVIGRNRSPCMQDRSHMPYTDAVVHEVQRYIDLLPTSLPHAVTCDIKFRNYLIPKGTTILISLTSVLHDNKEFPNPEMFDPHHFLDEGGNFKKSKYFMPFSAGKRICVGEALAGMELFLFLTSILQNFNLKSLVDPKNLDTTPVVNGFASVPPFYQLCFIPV
Method in brief: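 CYP2C9 activity was measured with a P450-Glo proluciferin substrate. Enzyme–substrate mix was held with compound for 10 min at room temperature, then NADPH regeneration solution was added for 1 h at 37C. Luciferin product was read as luminescence.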

[7] = target: Cytochrome P450 1A2 (Homo sapiens) (UniProt P05177); test: Cytochrome P450 Family 1 Subfamily A Member 2 (CYP1A2) small molecule antagonists: luciferase reporter qHTS assay (AID 1671199); conditions: P450-Glo CYP1A2 enzyme, luciferin luminescence, 1 h; series mostly up to 115 µM; also: nearly all actives have a fitted effect of over 50% in size; also: potency is read from the fitted curve at half-maximal effect
Chain of Cytochrome P450 1A2 (Homo sapiens) (P05177 whole entry, looked up): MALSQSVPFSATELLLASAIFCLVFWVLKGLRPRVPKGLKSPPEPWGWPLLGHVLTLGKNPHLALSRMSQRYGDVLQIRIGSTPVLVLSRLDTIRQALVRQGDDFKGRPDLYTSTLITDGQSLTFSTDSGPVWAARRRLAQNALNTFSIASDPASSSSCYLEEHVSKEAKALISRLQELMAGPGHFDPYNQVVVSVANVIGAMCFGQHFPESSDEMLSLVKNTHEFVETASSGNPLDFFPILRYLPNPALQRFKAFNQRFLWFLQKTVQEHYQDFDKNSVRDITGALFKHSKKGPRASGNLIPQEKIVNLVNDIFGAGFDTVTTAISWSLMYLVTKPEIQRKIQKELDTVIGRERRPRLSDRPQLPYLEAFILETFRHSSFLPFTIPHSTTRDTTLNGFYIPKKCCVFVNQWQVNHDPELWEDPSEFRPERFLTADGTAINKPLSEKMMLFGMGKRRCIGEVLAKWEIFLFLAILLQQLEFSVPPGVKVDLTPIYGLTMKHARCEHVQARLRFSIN
Method in brief: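 P450-Glo CYP1A2 enzyme–proluciferin substrate mix with compound 10 min at room temperature, then NADPH regeneration 1 h at room temperature. Luciferin detection reagent added, luminescence read after 20 min; furafylline positive control.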

[8] = target: Voltage-gated inwardly rectifying potassium channel KCNH2 (Homo sapiens) (UniProt Q12809); test: Human Ether-a-go-go-Related Gene (hERG) channel small molecule antagonists: fluorescence cell-based qHTS assay (AID 1671200); conditions: hERG-U2OS cells, FluxOR thallium flux fluorescence; series mostly up to 76.8 µM; also: nearly all actives have a fitted effect of over 50% in size; also: potency is read from the fitted curve at half-maximal effect
Chain of Voltage-gated inwardly rectifying potassium channel KCNH2 (Homo sapiens) (Q12809 whole entry, looked up): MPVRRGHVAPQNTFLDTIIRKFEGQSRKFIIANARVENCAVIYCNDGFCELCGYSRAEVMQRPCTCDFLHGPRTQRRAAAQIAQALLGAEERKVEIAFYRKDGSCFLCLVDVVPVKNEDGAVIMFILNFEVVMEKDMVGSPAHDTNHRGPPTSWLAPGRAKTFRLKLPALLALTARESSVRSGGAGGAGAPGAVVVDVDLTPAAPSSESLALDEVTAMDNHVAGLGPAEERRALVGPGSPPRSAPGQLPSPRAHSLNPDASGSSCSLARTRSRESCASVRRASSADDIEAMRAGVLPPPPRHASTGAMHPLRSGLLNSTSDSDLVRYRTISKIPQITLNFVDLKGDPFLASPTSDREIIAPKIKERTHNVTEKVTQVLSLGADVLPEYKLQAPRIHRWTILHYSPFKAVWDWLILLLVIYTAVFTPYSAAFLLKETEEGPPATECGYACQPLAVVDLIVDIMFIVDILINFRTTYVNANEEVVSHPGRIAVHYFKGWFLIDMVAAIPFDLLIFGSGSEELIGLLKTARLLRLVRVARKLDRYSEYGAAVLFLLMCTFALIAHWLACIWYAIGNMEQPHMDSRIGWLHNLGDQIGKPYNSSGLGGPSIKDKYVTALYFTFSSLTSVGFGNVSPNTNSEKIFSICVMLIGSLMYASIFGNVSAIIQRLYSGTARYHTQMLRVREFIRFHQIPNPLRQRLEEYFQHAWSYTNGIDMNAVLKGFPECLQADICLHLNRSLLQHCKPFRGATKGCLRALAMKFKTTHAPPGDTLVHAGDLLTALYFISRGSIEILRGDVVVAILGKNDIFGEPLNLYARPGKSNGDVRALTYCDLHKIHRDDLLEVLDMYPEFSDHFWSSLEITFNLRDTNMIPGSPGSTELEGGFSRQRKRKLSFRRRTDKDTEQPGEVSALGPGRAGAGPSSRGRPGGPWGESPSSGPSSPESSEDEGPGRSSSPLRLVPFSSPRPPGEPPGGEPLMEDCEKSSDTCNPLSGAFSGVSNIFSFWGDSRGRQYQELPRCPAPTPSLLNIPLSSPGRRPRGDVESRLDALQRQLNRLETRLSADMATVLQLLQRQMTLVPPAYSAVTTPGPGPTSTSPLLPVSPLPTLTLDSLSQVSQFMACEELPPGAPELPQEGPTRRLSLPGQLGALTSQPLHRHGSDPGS
Method in brief: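 In this thallium-flux screen, overnight-cultured U2OS cells bearing the channel are dye-loaded in darkness for an hour, rested 10 min at room temperature, and then monitored kinetically at 480/540 nm for two minutes post-stimulus.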

[9] = target: Acetylcholinesterase (Homo sapiens) (UniProt P22303); test: Acetylcholinesterase (AChE) small molecule antagonists: colormetric cell-based qHTS assay (AID 1347395; calls by dose curve; also: nearly all actives have a fitted effect of over 30% in size; also: potency is read from the fitted curve at half-maximal effect); conditions: SH-SY5Y cells AChE activity, colorimetric (Ellman); series mostly up to 115 µM
Chain of Acetylcholinesterase (Homo sapiens) (P22303 whole entry, looked up): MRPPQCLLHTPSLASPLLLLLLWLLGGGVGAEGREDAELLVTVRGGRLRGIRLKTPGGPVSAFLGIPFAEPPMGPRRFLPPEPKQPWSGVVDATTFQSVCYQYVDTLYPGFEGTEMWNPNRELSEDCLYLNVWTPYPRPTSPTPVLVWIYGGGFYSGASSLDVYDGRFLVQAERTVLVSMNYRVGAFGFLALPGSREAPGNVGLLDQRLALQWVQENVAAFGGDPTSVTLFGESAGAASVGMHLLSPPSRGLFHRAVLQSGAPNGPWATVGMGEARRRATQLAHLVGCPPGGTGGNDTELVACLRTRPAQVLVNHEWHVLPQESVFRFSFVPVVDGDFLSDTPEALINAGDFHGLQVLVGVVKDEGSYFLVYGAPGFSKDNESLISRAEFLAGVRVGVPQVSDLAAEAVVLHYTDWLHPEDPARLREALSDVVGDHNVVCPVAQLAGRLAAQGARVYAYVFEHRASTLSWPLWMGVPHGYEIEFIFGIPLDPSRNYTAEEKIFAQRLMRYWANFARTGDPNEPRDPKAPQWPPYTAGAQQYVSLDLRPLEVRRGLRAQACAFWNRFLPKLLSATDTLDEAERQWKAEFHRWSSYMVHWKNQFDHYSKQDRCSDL
Method in brief: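 After overnight attachment at 37 C, SH-SY5Y cells get 30 min compound exposure; detection cocktail (acetylthiocholine, DTNB) then incubates 90 min at 37 C, and absorbance reflects AChE-generated thiocholine.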

[10] = target: Acetylcholinesterase (Homo sapiens) (UniProt P22303); test: Acetylcholinesterase (AChE) small molecule antagonists: enzyme-based qHTS assay (AID 1347397; calls by dose curve; also: nearly all actives have a fitted effect of over 55% in size; also: potency is read from the fitted curve at half-maximal effect); conditions: Potency: AChE enzyme activity inhibition; series mostly up to 115 µM
Method in brief: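 Human recombinant acetylcholinesterase; substrate acetylthiocholine; thiocholine quantified with DTNB (colorimetric). Compound preincubation 30 min RT; reaction 10 min RT.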

[11] = target: Acetylcholinesterase (Homo sapiens) (UniProt P22303); test: Acetylcholinesterase (AChE) small molecule antagonists: fluorescence cell-based qHTS assay (AID 1347398; calls by dose curve; also: nearly all actives have a fitted effect of over 50% in size; also: potency is read from the fitted curve at half-maximal effect); conditions: SH-SY5Y cells; Potency: AChE activity; series mostly up to 115 µM
Method in brief: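 Thiocholine generated from acetylthiocholine by SH-SY5Y cell AChE is detected with Thiolite Green (Ex/Em 490/520 nm) after 40 min at room temperature, following 30 min compound pretreatment at 37 C.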

[12] = target: Acetylcholinesterase (Homo sapiens) (UniProt P22303); test: Acetylcholinesterase (AChE) small molecule antagonists: enzyme-based qHTS assay with human liver microsomes (AID 1347399; calls by dose curve; also: nearly all actives have a fitted effect of over 60% in size); conditions: Potency: qHTS inhibition; series mostly up to 115 µM
Method in brief: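 Recombinant human AChE (50 mU/mL in the enzyme mix) and human liver microsomes (0.25 mg/mL final) were preincubated with compound and NADPH (0.25 mg/mL final) for 30 min at 37 C. Acetylthiocholine/DTNB was then added; thiocholine was read colorimetrically after 10 min at room temperature.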

[13] = target: Nuclear receptor subfamily 1 group I member 2 (Rattus norvegicus) (UniProt Q9R1A7); test: Rat pregnane X receptor (rPXR) activation by small molecules, qHTS assay (AID 1346983); conditions: rPXR luciferase reporter cells, One-Glo luminescence, 24 h; stronger effect = higher value; also: nearly all actives have a fitted effect of over 20% in size
Method in brief: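 Cell-based rPXR luciferase reporter assay, 2,000 cells per well, rested 5hr at 37 C before compound addition in DMSO, then 24 hr at 37 C. One-Glo reagent was added and luminescence read after 30 min at room temperature.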

SMILES	Potency [1]	Potency [2]	Potency [3]	Potency [4]	Potency [5]	Potency [6]	Potency [7]	Potency [8]	Potency [9]	Potency [10]	Potency [11]	Potency [12]	max activation [13]
O=C(O)C(Cl)Cl	inactive	–	–	–	–	–	–	–	–	–	–	–	–
CCC[N+]1(C)CCCC1	–	inactive	inactive	inactive	inactive	inactive	inactive	inactive	–	–	–	–	–
O=C(O)COc1ccc(Cl)cc1Cl	–	inactive	inactive	inactive and 35.6 µM (active)	70.7 µM (active) and inactive	–	31.6 µM (active) and inactive	–	inactive	inactive	inactive	inactive	–
O=C(O)CC(O)(CC(=O)O)C(=O)O	–	inactive	–	inactive	–	–	–	inactive	–	–	–	–	–
CCCC[N+]1(C)CCCC1	inactive	inactive	inactive	inactive	inactive and 40.2 µM (active)	inactive	inactive	–	–	–	–	–	–
CCC[N+]1(C)CCCCC1	–	inactive	inactive	inactive	inactive	inactive	inactive	inactive	inactive	inactive	inactive	inactive	–
CCCCCCCCCCCCCC[P+](CCCCCC)(CCCCCC)CCCCCC	7.13 µM (active) and 7.16 µM (active) and 3.99 µM (active)	13.7 µM (active) and 19.5 µM (active) and inactive	2.74 µM (active) and 3.89 µM (active) and 3.43 µM (active)	201 nM (active) and 101 nM (active) and 224 nM (active)	25.3 µM (active) and 35.9 µM (active) and 79.6 µM (active)	25.3 µM (active) and 35.9 µM (active) and 5.63 µM (active)	35.7 µM (active) and 63.8 µM (active)	–	71.3 µM (active) and 80.3 µM (active) and inactive	20.1 µM (active) and 25.4 µM (active) and inactive	35.7 µM (active) and 71.6 µM (active) and inactive	inactive	–
CCCCCCn1cc[n+](C)c1	–	inactive	inactive and 12.4 µM (active) and 7.57 µM (active)	–	inactive and 23.4 µM (active)	inactive	inactive	inactive	–	–	–	–	–
Oc1cccc2cccnc12	–	inactive	–	–	–	–	–	–	–	–	–	–	-0.611% (inactive)
CCCCCCCCCCn1cc[n+](C)c1	–	inactive	–	–	40.3 µM (active) and 3.26 µM (active) and inactive	5.7 µM (active) and inactive and 32.6 µM (active)	36 µM (active) and 32.6 µM (active)	–	39.8 µM (active) [middle of 6 runs]	–	35.7 µM (active) [middle of 6 runs]	inactive	–
CCCCCCCCCCCCn1cc[n+](C)c1	–	24.5 µM (active) and inactive	–	–	–	9.01 µM (active) and inactive and 64.3 µM (active)	–	–	–	–	–	–	–
CC[n+]1ccccc1	–	inactive and 19.2 µM (active)	inactive and 1.21 µM (active)	inactive	inactive and 3.96 µM (active)	inactive and 9.94 µM (active)	inactive	inactive	inactive	inactive	inactive	inactive	–
COc1ccccc1N	–	inactive	inactive	17.8 µM (active) and 35.7 µM (active) and 12.6 µM (active)	–	inactive	39.9 µM (active) and 32.3 µM (active) and 35.6 µM (active)	inactive	–	–	–	–	–
CCCCn1cc[n+](C)c1C	–	inactive	inactive	inactive	inactive	inactive	inactive and 35.9 µM (active)	–	–	–	–	–	–
CCCCCCCCCCCCCCCCn1cc[n+](C)c1	–	–	7.86 µM (active) and inactive and 6.13 µM (active)	–	–	–	36.4 µM (active) and inactive and 71.2 µM (active)	–	inactive	–	–	inactive	–
Nc1ccccc1	–	inactive	inactive	inactive and 64.5 µM (active)	30.9 µM (active) and 36.3 µM (active) and inactive	inactive and 40.7 µM (active)	36.3 µM (active) and inactive and 27.5 µM (active)	–	–	–	–	–	–
CNC	inactive	inactive	inactive	inactive	inactive	inactive	inactive	–	inactive	inactive	inactive	inactive	–

SMILES	Potency [1]	Potency [2]	Potency [3]	Potency [4]	Potency [5]	Potency [6]	Potency [7]	Potency [8]	Potency [9]	Potency [10]	Potency [11]	Potency [12]	max activation [13]
C[N+](C)(C)Cc1ccccc1	–	inactive	inactive	7.93 µM (active) and inactive and 20 µM (active)	31.6 µM (active) and inactive	79.6 µM (active) and inactive	inactive	inactive	inactive	inactive	inactive	inactive	–
CCCC[n+]1ccccc1C	–	inactive	inactive	inactive	inactive	inactive	inactive	inactive	–	–	–	–	–
CC(=O)O	–	inactive	–	–	–	–	–	inactive	–	–	–	–	–
CCCC[n+]1ccccc1	–	inactive	inactive	inactive	inactive	inactive	inactive	–	–	–	–	–	–
Cc1cc(Cl)ccc1N	–	inactive	inactive	23 µM (active) and inactive and 22.4 µM (active)	20.5 µM (active) and 31 µM (active) and 22.4 µM (active)	28.9 µM (active) and 24.6 µM (active) and 25.2 µM (active)	11.5 µM (active) and 9.8 µM (active) and 7.96 µM (active)	–	–	–	–	–	–
COc1ccc(N)cc1	–	inactive	60.6 µM (active)	–	39.9 µM (active) [middle of 4 runs]	39.9 µM (active)	inactive	inactive	–	–	–	–	–
CCCC[n+]1ccc(C)cc1	–	inactive and 19.4 µM (active)	inactive and 5.45 µM (active)	inactive and 449 nM (active)	inactive	inactive and 22.3 µM (active)	36.1 µM (active) and 35.4 µM (active) and inactive	inactive	–	–	–	–	–
CCCCCC[n+]1ccccc1	inactive	inactive	11 µM (active) and inactive	–	inactive	inactive	inactive	–	–	–	–	–	–
CCCC[n+]1cccc(C)c1	–	inactive	inactive	inactive	inactive	inactive	inactive	–	–	–	–	–	–
O=c1nc(O)n(Cl)c(=O)n1Cl	–	inactive	inactive	inactive and 1.26 µM (active)	inactive	inactive	inactive	inactive	inactive	inactive	inactive	inactive	–
Cc1cc(Cl)ccc1OCC(=O)O	inactive	inactive	inactive	inactive	inactive and 39.9 µM (active)	–	inactive	–	inactive	inactive	inactive	inactive	–
CCCCCCCCn1cc[n+](C)c1	–	inactive	13.6 µM (active) and 21.7 µM (active) and 17.4 µM (active)	5.68 µM (active) [middle of 4 runs]	39.9 µM (active) and inactive	inactive	inactive	17.3 µM (active) and 21.9 µM (active) and 22.1 µM (active)	–	–	–	–	–
O=[N+]([O-])c1ccccc1O	–	inactive	inactive	31.6 µM (active) and inactive	inactive	inactive	–	inactive	inactive	inactive	inactive	inactive	–
CC[N+](CC)(CC)CC	–	inactive	–	–	–	–	–	inactive	–	–	–	–	-1.28% (inactive)
CCn1cc[n+](C)c1C	inactive	inactive	inactive	inactive	inactive	inactive	inactive	–	inactive	inactive	inactive	inactive	–
CC[N+]1(C)CCCC1	inactive	inactive	inactive	6.3 nM (active) and inactive	inactive and 31.8 µM (active)	inactive	inactive	inactive and 21.9 µM (active)	inactive and 22.4 µM (active)	inactive	inactive	inactive	–
CCC(=O)C(CC(C)N(C)C)(c1ccccc1)c1ccccc1 (stereo not given)	–	–	8.67 µM (active) and 60.7 µM (active)	2.01 µM (active) and 996 nM (active) and 1.53 µM (active)	inactive	inactive	inactive	–	inactive	inactive	inactive	inactive	–
